Reference: the supplement of paper PMC10127200
Where a name gives a salt, the structure may show the parent alone.

Experiments:
Experiment in all cases: Euclidean distance of Cell Painting phenotypic profile (signed KS, 77 features) to DMSO centroid (dimensionless distance); 5 or 10 uM (library dependent); higher = stronger phenotypic change vs DMSO (phenoactivity)
Settings in all cases: 48 h
786-O = test system: 786-O
Method in brief: (§1)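 Library compounds were applied at 10 or 5 uM, depending on the library, with 0.1% DMSO final, for 48 h to five cancer lines and a healthy fibroblast line. After staining, cells were imaged confocally at 20X across 9 fields per well, and Harmony extracted 77 features, each scored as a signed Kolmogorov-Smirnov statistic against vehicle wells on the same plate. Phenoactivity is the Euclidean distance between each profile and the median vehicle profile, with profiles first plate-position corrected, correlation-weighted and averaged over replicates at the top dose.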

A549 = test system: A549
Method in brief: as §1

DU145 = test system: DU145
Method in brief: as §1

FB = test system: FB
Method in brief: as §1

HEPG2 = test system: HEPG2
Method in brief: as §1

OVCAR4 = test system: OVCAR4
Method in brief: as §1

Row | Compound | Euclidean distance (786-O) | Euclidean distance (A549) | Euclidean distance (DU145) | Euclidean distance (FB) | Euclidean distance (HEPG2) | Euclidean distance (OVCAR4)
1 | CC(C)NC[C@@H](C(=O)N1CCN(c2ncnc3c2[C@H](C)C[C@H]3O)CC1)c1ccc(Cl)cc1 [Ipatasertib (GDC-0068)] | 2.48 | 2.97 | 2.12 | 2.49 | 1.13 | 2.11
2 | O=C1NC(=O)/C(=C/c2ccc3c(c2)OC(F)(F)O3)S1 | 1.35 | 1.7 | 1.51 | 1.44 | 1.13 | 0.892
3 | CCN(CC)C(=O)[C@@]1(c2ccccc2)C[C@H]1CN [Levomilnacipran Hydrochloride] | 0.986 | 0.786 | 1.17 | 1.23 | 0.649 | 0.997
4 | C[C@@H]1C[C@H]2[C@@H]3C[C@H](F)C4=CC(=O)C=C[C@]4(C)[C@@]3(F)[C@@H](O)C[C@]2(C)[C@@]1(O)C(=O)CO [Flumethasone] | 1.24 | 2.47 | 2.17 | 2.26 | 0.627 | 1.97
5 | CC(=O)NCCCS(=O)(=O)O [Acamprosate Calcium] | 0.651 | 0.371 | 0.781 | 0.789 | 0.967 | 0.839
6 | CC(C)NC[C@@H](O)COc1ccc(CC(N)=O)cc1 [(R)-(+)-Atenolol HCl] | 0.631 | 0.523 | 0.486 | 0.716 | 0.626 | 0.511
7 | CN1CC(=O)N2[C@H](c3ccc4c(c3)OCO4)c3[nH]c4ccccc4c3C[C@@H]2C1=O [Tadalafil] | 1.16 | 0.906 | 0.404 | 0.948 | 0.78 | 1.22
8 | CC(C)c1cc(-c2n[nH]c(=O)n2-c2ccc3c(ccn3C)c2)c(O)cc1O [Ganetespib (STA-9090)] | 3.55 | 2.86 | 4.37 | 2.43 | 3.34 | 2.93
9 | OCc1cc(C(O)CNCCCCCCOCCCCc2ccccc2)ccc1O (centres undefined) [Salmeterol Xinafoate] | 1.27 | 1.68 | 1.58 | 2.11 | 2.19 | 1.28
10 | CC(=O)N1C[C@H](O)C[C@H]1C(=O)O [Oxaceprol] | 0.691 | 0.845 | 0.785 | 0.895 | 0.812 | 1.28
11 | COc1cc(/C=C/C(=O)O)ccc1O [Sodium ferulate] | 1.56 | 1.15 | 1.14 | 1.08 | 1.11 | 1.46
12 | CCOC(=O)C1=C[C@@H](OC(CC)CC)[C@H](NC(C)=O)[C@@H](N)C1 [Oseltamivir Phosphate] | 1.49 | 1.2 | 1.23 | 0.91 | 0.386 | 1.62
13 | Nc1ncnc2c1c(-c1cccc(OCc3ccccc3)c1)cn2C1CC(CN2CCCC2)C1 (centres undefined) | 2.84 | 3.18 | 2.28 | 3.95 | 3.36 | 1.87
14 | OC(CCN1CCCCC1)(c1ccccc1)C1CC2C=CC1C2 (centres undefined) [Biperiden HCl] | 0.618 | 0.662 | 0.98 | 1.08 | 1.01 | 0.843
15 | C[C@H]1O[C@@H](Oc2c(-c3cc(O)c(O)c(O)c3)oc3cc(O)cc(O)c3c2=O)[C@@H](O)[C@@H](O)[C@@H]1O [Myricitrin] | 1.28 | 0.726 | 1.03 | 1.54 | 0.535 | 0.952
16 | COCC1=C(C(=O)OC(C)OC(=O)OC(C)C)N2C(=O)[C@@H](NC(=O)/C(=N\OC)c3csc(N)n3)[C@H]2SC1 (some centres undefined) [Cefpodoxime proxetil] | 1.25 | 0.683 | 0.813 | 1.04 | 0.687 | 0.958
17 | O=C(O)c1ccc(-n2nc(-c3ccccc3O)nc2-c2ccccc2O)cc1 [Deferasirox] | 2.29 | 2.01 | 1.82 | 2.5 | 1.64 | 1.99
18 | CCCCN(Cc1ccc(C(=O)NO)cc1)C(=O)Nc1ccccc1 [Nexturastat A] | 1.18 | 1.83 | 2.03 | 3.14 | 1.55 | 2.05
19 | Cc1ccc(-n2sc(=O)n(Cc3ccc(F)cc3)c2=O)cc1 | 1.53 | 0.968 | 0.775 | 1.84 | 0.924 | 1.14
20 | Cc1[nH]c(=O)c(C#N)cc1-c1ccncc1 [Milrinone] | 0.957 | 0.855 | 0.761 | 0.918 | 0.762 | 0.888
21 | C[C@H](CCC(=O)O)[C@H]1CC[C@H]2[C@@H]3[C@H](O)C[C@@H]4C[C@H](O)CC[C@]4(C)[C@H]3CC[C@]12C [Chenodeoxycholic Acid] | 0.805 | 0.691 | 0.826 | 0.881 | 0.737 | 1.08
22 | CCO[C@@H]1OC(=O)C[C@@H]1NC(=O)[C@@H]1CCCN1C(=O)[C@@H](NC(=O)c1ccc(N)c(Cl)c1)C(C)(C)C | 0.836 | 1.87 | 2.17 | 1.85 | 1.04 | 1.35
23 | CCn1cc(C(=O)O)c(=O)c2cc(F)c(N3CCNC(C)C3)c(F)c21 (centres undefined) [Lomefloxacin HCl] | 0.907 | 0.839 | 0.681 | 0.822 | 0.796 | 0.657
24 | COc1cc(F)c(F)c(Nc2ccc(I)cc2F)c1NS(=O)(=O)C1(C[C@H](O)CO)CC1 [Refametinib (RDEA119. Bay 86-9766)] | 2.91 | 2.51 | 2.83 | 3.57 | 1.79 | 2.27
